# How the values were obtained:
# [1] = target: Protein kinase C gamma type (Homo sapiens) (UniProt P05129); details: at 1 µM;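 further: each value is an averaged percent inhibition of the enzyme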
# [2] = target: T1, Protein kinase C iota type (Homo sapiens) (UniProt P41743); details: at 0.1 µM
# T1 sequence (whole entry): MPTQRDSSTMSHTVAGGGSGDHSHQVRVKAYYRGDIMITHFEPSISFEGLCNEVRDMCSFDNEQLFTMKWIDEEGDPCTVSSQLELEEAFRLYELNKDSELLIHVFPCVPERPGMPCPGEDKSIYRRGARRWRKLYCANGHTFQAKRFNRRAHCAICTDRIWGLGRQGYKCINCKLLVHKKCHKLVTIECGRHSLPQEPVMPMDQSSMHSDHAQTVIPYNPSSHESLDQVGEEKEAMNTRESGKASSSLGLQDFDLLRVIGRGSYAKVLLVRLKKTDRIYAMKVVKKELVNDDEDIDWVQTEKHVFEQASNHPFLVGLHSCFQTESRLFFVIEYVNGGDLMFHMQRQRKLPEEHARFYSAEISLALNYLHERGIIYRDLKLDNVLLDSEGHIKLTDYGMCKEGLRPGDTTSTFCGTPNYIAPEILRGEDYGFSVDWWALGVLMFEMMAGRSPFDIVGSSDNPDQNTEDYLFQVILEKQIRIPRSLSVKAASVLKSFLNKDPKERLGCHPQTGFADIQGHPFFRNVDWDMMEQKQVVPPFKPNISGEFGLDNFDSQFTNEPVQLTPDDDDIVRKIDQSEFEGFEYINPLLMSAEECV
# [3] = target: T1, Protein kinase C iota type (Homo sapiens); details: at 1 µM
# [4] = target: Protein kinase C theta type (Homo sapiens) (UniProt Q04759); details: at 0.1 µM
# Protein kinase C theta type (Homo sapiens), sequence (Q04759 whole entry, looked up): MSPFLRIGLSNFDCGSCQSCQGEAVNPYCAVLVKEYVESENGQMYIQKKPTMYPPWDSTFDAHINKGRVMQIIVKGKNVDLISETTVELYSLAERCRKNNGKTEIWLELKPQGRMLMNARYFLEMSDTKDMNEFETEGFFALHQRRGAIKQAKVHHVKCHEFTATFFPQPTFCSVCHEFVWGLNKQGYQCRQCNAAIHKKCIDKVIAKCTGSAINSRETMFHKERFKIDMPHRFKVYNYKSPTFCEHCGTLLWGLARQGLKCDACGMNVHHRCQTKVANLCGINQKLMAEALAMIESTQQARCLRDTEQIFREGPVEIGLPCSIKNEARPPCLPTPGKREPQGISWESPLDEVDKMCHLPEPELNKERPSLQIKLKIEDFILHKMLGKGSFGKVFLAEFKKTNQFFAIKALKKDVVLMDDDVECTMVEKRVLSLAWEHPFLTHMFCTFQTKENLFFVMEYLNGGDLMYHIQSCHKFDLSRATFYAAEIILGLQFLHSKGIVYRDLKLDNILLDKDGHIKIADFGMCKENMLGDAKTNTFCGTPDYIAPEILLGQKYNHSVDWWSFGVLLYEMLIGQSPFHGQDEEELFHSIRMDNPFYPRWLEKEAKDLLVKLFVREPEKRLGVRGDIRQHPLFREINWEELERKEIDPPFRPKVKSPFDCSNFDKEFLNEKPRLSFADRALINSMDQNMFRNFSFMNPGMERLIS
# [5] = target: Protein kinase C theta type (Homo sapiens) (UniProt Q04759); details: at 1 µM
# [6] = target: Protein kinase C beta type (Homo sapiens) (UniProt P05771); details: at 0.1 µM
# Protein kinase C beta type (Homo sapiens), sequence (P05771 2-671 limits assumed): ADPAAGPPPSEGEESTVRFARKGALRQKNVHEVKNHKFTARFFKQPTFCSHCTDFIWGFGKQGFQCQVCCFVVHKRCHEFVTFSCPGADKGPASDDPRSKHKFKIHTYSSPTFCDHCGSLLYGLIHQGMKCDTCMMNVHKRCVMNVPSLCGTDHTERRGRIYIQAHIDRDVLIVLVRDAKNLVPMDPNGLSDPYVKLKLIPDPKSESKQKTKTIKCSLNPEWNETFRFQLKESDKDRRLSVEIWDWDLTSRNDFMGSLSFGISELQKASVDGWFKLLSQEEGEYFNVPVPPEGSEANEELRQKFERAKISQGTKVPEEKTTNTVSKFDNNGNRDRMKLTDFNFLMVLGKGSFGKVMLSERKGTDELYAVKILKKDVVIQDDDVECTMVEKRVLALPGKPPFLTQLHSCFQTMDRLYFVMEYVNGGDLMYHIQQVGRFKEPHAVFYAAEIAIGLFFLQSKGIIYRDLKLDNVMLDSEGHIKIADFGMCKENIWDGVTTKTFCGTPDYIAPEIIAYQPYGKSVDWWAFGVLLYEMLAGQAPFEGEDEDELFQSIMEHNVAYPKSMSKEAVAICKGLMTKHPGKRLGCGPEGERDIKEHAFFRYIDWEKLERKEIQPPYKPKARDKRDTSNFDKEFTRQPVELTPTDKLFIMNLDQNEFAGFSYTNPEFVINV
# [7] = target: Protein kinase C beta type (Homo sapiens) (UniProt P05771); details: at 1 µM
# [8] = target: T2, Serine/threonine-protein kinase D1 (Homo sapiens) (UniProt Q15139); details: at 0.1 µM
# T2 sequence (whole entry): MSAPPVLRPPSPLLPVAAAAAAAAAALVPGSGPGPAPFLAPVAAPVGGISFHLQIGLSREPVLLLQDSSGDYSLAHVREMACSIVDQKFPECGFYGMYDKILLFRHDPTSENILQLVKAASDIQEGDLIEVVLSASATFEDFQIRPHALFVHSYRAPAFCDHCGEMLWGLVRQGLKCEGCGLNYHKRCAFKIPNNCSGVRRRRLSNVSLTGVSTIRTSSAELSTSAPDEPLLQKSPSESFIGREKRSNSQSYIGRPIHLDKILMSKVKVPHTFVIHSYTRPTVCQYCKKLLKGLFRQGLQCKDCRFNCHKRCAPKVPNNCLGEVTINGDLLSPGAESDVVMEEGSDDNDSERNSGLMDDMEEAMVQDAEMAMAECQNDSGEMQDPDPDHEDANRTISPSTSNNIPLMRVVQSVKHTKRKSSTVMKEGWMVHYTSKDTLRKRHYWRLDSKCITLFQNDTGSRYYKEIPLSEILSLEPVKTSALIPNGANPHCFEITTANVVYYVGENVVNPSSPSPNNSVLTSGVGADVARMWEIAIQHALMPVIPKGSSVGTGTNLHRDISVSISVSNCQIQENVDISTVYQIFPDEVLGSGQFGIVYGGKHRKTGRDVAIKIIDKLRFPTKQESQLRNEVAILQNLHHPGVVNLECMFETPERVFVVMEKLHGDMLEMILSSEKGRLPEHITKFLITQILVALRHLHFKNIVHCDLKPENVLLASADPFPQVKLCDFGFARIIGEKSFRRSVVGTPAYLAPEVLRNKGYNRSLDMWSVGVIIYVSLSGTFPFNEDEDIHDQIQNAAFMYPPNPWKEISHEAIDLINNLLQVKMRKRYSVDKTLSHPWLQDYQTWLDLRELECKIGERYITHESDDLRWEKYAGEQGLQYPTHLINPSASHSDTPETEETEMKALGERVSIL
# [9] = target: T2, Serine/threonine-protein kinase D1 (Homo sapiens); details: at 1 µM
# [10] = target: T3, Serine/threonine-protein kinase D2 (Homo sapiens) (UniProt Q9BZL6); details: at 0.1 µM
# T3 sequence (whole entry): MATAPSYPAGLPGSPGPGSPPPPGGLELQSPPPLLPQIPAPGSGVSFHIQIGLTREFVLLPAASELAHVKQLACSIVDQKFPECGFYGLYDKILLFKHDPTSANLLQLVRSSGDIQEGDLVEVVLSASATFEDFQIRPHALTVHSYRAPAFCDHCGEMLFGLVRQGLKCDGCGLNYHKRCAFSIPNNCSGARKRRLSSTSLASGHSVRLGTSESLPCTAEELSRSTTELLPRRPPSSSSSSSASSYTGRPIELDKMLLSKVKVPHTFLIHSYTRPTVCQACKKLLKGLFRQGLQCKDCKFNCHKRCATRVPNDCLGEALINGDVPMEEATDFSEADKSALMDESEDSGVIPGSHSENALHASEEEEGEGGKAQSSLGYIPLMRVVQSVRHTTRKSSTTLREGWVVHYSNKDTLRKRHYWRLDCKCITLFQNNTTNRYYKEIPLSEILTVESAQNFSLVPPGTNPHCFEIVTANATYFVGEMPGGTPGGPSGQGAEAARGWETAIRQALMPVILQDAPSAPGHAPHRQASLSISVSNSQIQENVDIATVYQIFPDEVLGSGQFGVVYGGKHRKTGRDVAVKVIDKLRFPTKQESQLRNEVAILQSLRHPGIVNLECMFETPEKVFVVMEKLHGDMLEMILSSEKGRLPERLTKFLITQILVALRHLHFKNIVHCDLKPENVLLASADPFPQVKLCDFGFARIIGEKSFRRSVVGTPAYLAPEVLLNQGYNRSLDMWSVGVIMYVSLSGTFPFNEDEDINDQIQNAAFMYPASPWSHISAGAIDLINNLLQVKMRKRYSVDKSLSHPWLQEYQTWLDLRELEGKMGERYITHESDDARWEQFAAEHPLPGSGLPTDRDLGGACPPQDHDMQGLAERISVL
# [11] = target: T3, Serine/threonine-protein kinase D2 (Homo sapiens); details: at 1 µM
# [12] = target: T4, Serine/threonine-protein kinase D3 (Homo sapiens) (UniProt O94806); details: at 0.1 µM
# T4 sequence (whole entry): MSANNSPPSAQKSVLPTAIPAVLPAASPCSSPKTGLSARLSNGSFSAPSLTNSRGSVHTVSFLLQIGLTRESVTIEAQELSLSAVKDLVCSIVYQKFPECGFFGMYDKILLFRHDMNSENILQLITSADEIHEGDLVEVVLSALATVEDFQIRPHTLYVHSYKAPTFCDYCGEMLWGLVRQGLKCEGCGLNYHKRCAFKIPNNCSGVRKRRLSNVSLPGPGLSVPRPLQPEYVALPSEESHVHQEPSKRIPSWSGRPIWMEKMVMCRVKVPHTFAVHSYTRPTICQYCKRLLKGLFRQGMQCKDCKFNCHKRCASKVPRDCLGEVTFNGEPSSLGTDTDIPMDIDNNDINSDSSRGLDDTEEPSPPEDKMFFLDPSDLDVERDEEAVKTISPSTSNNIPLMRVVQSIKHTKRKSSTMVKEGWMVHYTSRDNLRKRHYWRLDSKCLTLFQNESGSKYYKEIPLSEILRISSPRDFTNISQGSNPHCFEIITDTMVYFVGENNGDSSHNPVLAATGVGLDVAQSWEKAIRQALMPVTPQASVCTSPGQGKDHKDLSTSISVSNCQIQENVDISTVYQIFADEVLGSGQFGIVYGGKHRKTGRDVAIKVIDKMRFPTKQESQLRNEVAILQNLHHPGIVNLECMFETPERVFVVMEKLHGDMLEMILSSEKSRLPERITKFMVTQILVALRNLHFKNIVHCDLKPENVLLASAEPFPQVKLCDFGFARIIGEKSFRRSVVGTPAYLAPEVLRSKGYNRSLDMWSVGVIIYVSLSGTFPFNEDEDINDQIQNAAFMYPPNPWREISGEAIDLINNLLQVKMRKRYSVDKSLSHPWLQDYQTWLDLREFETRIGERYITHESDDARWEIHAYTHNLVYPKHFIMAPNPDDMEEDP
# [13] = target: T4, Serine/threonine-protein kinase D3 (Homo sapiens); details: at 1 µM
# [14] = target: T5, cGMP-dependent protein kinase 1 (Homo sapiens) (UniProt Q13976); details: at 0.1 µM
# T5 sequence (whole entry): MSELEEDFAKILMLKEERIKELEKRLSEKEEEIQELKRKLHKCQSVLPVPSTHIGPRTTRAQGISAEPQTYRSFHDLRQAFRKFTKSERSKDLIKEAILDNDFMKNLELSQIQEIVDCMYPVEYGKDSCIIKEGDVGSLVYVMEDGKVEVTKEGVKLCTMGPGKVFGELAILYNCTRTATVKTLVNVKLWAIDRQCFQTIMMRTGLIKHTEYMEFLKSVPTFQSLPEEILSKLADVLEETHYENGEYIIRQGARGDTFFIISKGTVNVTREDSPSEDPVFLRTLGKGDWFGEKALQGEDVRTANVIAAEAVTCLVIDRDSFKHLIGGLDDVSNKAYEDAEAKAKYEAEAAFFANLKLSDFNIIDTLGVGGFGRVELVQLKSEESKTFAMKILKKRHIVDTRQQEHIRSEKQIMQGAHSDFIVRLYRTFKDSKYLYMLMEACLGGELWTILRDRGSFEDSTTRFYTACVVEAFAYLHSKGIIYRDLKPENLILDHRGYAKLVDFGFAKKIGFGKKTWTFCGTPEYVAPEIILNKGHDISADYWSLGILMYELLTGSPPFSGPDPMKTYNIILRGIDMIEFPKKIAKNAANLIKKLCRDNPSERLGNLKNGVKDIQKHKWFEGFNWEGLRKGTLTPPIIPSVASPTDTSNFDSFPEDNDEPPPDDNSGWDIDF
# [15] = target: T5, cGMP-dependent protein kinase 1 (Homo sapiens); details: at 1 µM
# [16] = target: T6, cGMP-dependent protein kinase 2 (Homo sapiens) (UniProt Q13237); details: at 0.1 µM
# T6 sequence (whole entry): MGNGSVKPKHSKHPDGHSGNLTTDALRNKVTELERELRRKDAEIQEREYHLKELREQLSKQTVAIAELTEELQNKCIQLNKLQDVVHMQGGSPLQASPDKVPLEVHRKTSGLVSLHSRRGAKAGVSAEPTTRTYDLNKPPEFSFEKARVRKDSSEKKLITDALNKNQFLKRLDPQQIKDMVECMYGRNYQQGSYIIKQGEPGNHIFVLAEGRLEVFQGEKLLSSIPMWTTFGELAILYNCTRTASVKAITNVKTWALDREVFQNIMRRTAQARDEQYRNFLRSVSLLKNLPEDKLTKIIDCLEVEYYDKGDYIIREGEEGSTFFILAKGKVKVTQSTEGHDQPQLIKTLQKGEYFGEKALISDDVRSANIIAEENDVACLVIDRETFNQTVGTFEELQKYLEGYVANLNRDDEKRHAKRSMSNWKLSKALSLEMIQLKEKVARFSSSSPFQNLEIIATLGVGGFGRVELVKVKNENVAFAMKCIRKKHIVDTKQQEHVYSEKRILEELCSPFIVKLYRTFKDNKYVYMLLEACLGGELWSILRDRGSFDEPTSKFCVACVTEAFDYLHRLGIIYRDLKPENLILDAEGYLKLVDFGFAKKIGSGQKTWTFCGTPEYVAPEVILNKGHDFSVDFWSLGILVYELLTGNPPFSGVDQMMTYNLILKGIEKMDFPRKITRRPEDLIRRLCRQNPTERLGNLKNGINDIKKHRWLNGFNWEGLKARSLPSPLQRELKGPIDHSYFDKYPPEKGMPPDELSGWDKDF
# [17] = target: T6, cGMP-dependent protein kinase 2 (Homo sapiens); details: at 1 µM
# [18] = target: T7, cAMP-dependent protein kinase catalytic subunit PRKX (Homo sapiens) (UniProt P51817); details: at 0.1 µM
# T7 sequence (whole entry): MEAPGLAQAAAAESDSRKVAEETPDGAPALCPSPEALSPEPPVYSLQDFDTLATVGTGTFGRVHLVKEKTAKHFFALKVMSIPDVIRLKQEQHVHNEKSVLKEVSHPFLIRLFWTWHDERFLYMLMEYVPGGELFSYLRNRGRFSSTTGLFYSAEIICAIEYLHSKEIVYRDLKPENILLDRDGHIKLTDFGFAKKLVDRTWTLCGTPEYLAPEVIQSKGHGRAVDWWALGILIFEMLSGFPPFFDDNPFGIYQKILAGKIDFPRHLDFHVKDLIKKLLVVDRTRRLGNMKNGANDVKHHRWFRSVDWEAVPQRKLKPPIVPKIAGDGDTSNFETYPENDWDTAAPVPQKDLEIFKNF
# [19] = target: T7, cAMP-dependent protein kinase catalytic subunit PRKX (Homo sapiens); details: at 1 µM
# [20] = target: Rho-associated protein kinase 1 (Homo sapiens) (UniProt Q13464); details: at 0.1 µM;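 further: values are mean percent inhibition of ROCK1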
# Rho-associated protein kinase 1 (Homo sapiens), sequence (Q13464 2-1354 limits assumed): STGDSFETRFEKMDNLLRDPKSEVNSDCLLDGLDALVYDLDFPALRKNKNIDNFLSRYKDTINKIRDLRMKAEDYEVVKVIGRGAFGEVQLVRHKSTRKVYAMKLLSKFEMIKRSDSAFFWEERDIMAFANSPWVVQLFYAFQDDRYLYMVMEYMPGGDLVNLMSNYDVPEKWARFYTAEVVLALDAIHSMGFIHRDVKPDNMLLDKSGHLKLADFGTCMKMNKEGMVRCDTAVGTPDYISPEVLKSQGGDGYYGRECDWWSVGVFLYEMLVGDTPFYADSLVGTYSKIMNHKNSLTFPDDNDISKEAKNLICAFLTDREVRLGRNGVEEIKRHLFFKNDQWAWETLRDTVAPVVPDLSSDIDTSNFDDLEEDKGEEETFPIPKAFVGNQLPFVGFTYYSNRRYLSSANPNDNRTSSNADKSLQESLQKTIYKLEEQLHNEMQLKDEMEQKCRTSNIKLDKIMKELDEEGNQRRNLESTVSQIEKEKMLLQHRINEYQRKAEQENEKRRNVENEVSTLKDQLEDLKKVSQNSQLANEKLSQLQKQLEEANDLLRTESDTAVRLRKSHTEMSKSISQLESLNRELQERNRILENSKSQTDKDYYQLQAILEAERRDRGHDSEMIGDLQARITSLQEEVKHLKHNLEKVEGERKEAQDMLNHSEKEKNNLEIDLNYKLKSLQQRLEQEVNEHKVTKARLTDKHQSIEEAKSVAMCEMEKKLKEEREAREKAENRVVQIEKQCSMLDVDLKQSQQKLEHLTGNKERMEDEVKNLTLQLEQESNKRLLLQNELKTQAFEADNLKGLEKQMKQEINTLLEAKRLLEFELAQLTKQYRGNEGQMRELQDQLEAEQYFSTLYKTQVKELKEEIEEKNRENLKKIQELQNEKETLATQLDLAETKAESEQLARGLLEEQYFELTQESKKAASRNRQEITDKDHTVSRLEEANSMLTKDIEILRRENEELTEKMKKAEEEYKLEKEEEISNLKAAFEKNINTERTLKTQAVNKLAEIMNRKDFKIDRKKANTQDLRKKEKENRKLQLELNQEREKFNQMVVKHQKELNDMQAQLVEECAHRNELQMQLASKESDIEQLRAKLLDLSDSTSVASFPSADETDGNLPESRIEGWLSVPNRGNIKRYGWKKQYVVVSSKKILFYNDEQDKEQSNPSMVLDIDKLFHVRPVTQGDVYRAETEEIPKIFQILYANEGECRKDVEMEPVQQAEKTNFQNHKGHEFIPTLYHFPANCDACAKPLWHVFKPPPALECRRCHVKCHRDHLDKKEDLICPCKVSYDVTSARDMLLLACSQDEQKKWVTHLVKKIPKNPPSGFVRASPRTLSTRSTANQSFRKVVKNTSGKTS
Compound,inhibition [1],inhibition [2],inhibition [3],inhibition [4],inhibition [5],inhibition [6],inhibition [7],inhibition [8],inhibition [9],inhibition [10],inhibition [11],inhibition [12],inhibition [13],inhibition [14],inhibition [15],inhibition [16],inhibition [17],inhibition [18],inhibition [19],inhibition [20]
CCN1CCC(CC(=O)Nc2n[nH]c3nc(-c4cccs4)c(Br)cc23)CC1,1.17%,-1.06%,-1%,-1.26%,-0.68%,-1.4%,2.84%,-1.83%,-1.4%,-2.1%,-1.32%,-2.16%,-0.88%,-1.47%,-0.36%,-0.23%,1.17%,-0.98%,0.48%,0.12%
NCc1ccc(-c2nc(-c3ccc(Cl)c(O)c3)c(-c3ccncc3)[nH]2)cc1,0.42%,-0.2%,-0.02%,-0.02%,-0.18%,0.76%,10.8%,0.78%,2.64%,1.57%,4.23%,0.72%,1.93%,0.03%,2.4%,-0.25%,3.58%,-0.67%,-2.14%,-0.61%
COc1cc2ncn(-c3cc(OCc4ccccc4C(F)(F)F)c(C(N)=O)s3)c2cc1OC,0.51%,3.36%,3.32%,2.16%,3.1%,1.23%,2%,0.73%,0.99%,1.16%,-1.87%,0.67%,-0.49%,2.93%,0.86%,1.68%,1.12%,1.89%,2.8%,1.68%

# — ChEMBL document CHEMBL1961873, “Compounds: GSK PKIS; Assays: Nanosyn kinase panel” (2012)
